The source made the active and inactive calls.

Test [1] addresses Albumin (Bos taurus) (UniProt P02769). Nature of the test: compounds binding labelled BSA control protein – biochemical, small-molecule microarray, Alexa647 label, 635/667 nm fluorescence, artefact control for SMM control protein annotation, profiling panel (AID 1118).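 Further: score merges 667 nm emission intensity and signal-to-noise per printed compound spot.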 The settings on record: BSA-A647 binding, fluorescence 635 nm, higher = more signal.
Test [2] is described as follows: probe aXIP binding to arrayed compounds – biochemical, NeuroSMM set, 635/667 nm fluorescence, primary screen (AID 1119).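 Further: probe is the protein aXip251-270 applied at 1 µg/mL to compound-printed slides; binding of probe to printed compounds measured as 667 nm fluorescence plus signal to noise.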 Conditions: small-molecule microarray, higher = more signal, called active from +8 up or from −8 down.
Test [3] can be described thus: probe aNOTCH3 binding on compound microarray – biochemical, small-molecule microarray, 635/667 nm fluorescence, primary screen (AID 1120).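 Further: probe is a biotin-tagged antibody raised against NOTCH3 rather than NOTCH3 protein; score merges spot fluorescence near 667 nm with spot signal to noise.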 The settings on record: higher = more signal.
Test [4] can be described thus: probe aNOTCH2 binding on compound microarray – biochemical, small-molecule microarray, 635/667 nm fluorescence, primary screen (AID 1121).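 Further: score merges feature fluorescence read at 667 nm with its signal to noise.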 The settings on record: higher = more signal.
Test [5] concerns the target Carbonic anhydrase 2 (Homo sapiens) (UniProt P00918). Nature of the test: compounds binding carbonic anhydrase 2 – biochemical, small-molecule microarray, Alexa647-labelled CAII, profiling panel (AID 1122). Conditions: CAII-A647 binding fluorescence, higher = more signal.
Test [6] is described as follows: COS7 lysate on small-molecule microarray, probe aHis, 635 nm (AID 1123).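 Further: z-score combines 667nm fluorescence intensity with signal-to-noise per printed compound spot.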 The settings on record: COS7 cell lysate, fluorescence, higher = more signal.
Test [7] in a line: probe aLAP1 signal on lysate-treated microarray – cell lysate, small-molecule microarray, COS7 lysate, primary screen (AID 1124).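 Further: lysate comes from COS7 cells expressing LAP1 and is applied at 0.3 µg/mL; score merges spot fluorescence near 667 nm with signal-to-noise over triplicate slides.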 Conditions: probe aLAP1, fluorescence, higher = more signal.
Test [8] concerns Sam68 (KHDRBS1). Kind of test: compounds binding KHDRBS1 protein – biochemical, small-molecule microarray, 635 nm fluorescence, primary screen (AID 1125).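 Further: score merges 667 nm channel intensity with signal to noise over triplicate slides.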 Conditions: higher = more signal.
Test [9] concerns Chordin-like protein 2 (CHRDL2). Kind of test: compounds binding chordin-like 2 – biochemical, small-molecule microarray, 635 nm fluorescence, primary screen (AID 1126).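 Further: printed compound slides probed with Chrdl2 protein at 4 µg/mL for 1 h at 4 C; score merges 667 nm emission intensity with signal to noise over three replicate slides.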 Conditions: fluorescence 635 nm, higher = more signal.
In test [10] the target is Concanavalin-A (Canavalia ensiformis) (UniProt P02866). Kind of test: compounds binding concanavalin A lectin – biochemical, small-molecule microarray, Alexa647 label, 635 nm, artefact control for SMM control protein annotation, primary screen (AID 1127).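 Further: z combines 667 nm emission intensity with signal-to-noise across three replicate slides.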 Conditions: ConA-A647 binding fluorescence, higher = more signal.
Chain of Concanavalin-A (Canavalia ensiformis) (P02866 whole entry, looked up): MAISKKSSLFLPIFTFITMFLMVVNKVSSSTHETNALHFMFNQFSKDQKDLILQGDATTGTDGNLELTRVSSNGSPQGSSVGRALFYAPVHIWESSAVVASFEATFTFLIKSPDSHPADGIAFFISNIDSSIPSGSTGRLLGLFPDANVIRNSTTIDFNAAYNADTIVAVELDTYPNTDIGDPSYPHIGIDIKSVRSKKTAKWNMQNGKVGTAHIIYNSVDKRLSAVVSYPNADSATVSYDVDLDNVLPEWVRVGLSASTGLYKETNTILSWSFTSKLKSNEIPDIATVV
Test [11] is described as follows: compounds binding Alexa647 anti-His antibody – biochemical, small-molecule microarray, 635 nm fluorescence, artefact control for SMM control protein annotation, primary screen (AID 1128).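 Further: score merges feature fluorescence with signal-to-noise for each printed compound spot.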 Conditions: higher = more signal.
The subject of test [12] is Human papillomavirus type 1a E7 protein (residues 1-88). Kind of test: HPV1a E7 small-molecule binders, primary screen, biochemical, small-molecule microarray, residues 1-88, 635 nm (AID 1129). Conditions: small-molecule microarray binding, fluorescence 635 nm; higher = more signal.
The target in test [13] is Focal adhesion kinase 1 (Homo sapiens) (UniProt Q05397). Nature of the test: PTK2 protein binding on printed compound slides – biochemical, small-molecule microarray, 635/667 nm fluorescence, BSA, DTT, primary screen (AID 1130).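 Further: composite of spot emission at 667 nm and signal to noise over triplicate slides.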 The settings on record: 635 nm fluorescence, higher = more signal.
Chain of Focal adhesion kinase 1 (Homo sapiens) (Q05397 whole entry, looked up): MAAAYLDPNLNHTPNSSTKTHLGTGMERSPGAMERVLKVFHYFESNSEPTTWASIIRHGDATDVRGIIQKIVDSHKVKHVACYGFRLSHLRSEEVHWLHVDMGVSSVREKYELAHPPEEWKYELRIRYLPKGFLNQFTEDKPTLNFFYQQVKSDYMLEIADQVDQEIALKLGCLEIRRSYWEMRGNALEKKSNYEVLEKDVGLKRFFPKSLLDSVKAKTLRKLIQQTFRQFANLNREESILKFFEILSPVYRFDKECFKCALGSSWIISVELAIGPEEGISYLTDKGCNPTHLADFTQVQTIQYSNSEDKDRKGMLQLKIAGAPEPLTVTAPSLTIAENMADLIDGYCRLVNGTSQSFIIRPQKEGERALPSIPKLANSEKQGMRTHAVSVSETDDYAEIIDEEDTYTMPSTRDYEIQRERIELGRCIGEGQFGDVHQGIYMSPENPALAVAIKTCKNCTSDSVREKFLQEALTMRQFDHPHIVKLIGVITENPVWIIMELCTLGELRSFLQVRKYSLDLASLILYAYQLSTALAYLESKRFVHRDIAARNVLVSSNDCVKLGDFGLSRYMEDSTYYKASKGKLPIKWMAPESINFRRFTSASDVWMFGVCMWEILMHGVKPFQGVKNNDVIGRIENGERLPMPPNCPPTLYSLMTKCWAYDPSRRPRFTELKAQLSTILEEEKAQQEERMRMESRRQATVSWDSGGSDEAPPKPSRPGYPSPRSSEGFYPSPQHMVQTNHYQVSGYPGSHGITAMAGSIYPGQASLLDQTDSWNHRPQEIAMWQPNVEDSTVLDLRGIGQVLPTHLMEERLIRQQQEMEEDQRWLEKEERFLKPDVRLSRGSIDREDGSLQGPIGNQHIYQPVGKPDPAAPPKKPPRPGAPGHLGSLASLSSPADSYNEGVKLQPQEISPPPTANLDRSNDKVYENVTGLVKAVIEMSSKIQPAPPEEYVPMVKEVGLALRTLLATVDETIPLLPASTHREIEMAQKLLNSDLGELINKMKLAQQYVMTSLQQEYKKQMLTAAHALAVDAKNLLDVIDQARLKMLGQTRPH
The test system of test [14] is Fibrinogen (Alexa647-labelled). Nature of the test: Alexa647-fibrinogen binding to printed small molecules – biochemical, small-molecule microarray, 635/667 nm fluorescence, artefact control for SMM control-protein annotation, profiling panel (AID 1131).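 Further: z-score merges 667 nm fluorescence with per-spot signal-to-noise over triplicate slides.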 Conditions: fibrinogen-A647 binding fluorescence, higher = more signal.
In test [15] the target is Follistatin (Homo sapiens) (UniProt P19883). Nature of the test: FST protein binding to printed compounds – biochemical, small-molecule microarray, 635/667 nm fluorescence, primary screen (AID 1132). The settings on record: 635 nm fluorescence, higher = more signal.
Chain of Follistatin (Homo sapiens) (P19883 whole entry, looked up): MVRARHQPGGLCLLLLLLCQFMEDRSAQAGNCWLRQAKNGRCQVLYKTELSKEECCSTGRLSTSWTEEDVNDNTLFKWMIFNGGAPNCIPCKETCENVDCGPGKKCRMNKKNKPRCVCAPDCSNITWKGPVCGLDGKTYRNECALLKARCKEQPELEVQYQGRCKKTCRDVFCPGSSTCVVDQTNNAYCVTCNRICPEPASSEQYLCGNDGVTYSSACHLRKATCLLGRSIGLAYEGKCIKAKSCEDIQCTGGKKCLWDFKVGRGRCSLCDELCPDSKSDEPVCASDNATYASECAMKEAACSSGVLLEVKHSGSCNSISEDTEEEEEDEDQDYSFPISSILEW
The target of test [16] is Fibroblast growth factor 2 (Homo sapiens) (UniProt P09038). Nature of the test: basic fibroblast growth factor binding to printed compounds – biochemical, small-molecule microarray, 635/667 nm fluorescence, primary screen (AID 1133). Conditions: FGF2, fluorescence 635/667, higher = more signal.
Chain of Fibroblast growth factor 2 (Homo sapiens) (P09038 whole entry, looked up): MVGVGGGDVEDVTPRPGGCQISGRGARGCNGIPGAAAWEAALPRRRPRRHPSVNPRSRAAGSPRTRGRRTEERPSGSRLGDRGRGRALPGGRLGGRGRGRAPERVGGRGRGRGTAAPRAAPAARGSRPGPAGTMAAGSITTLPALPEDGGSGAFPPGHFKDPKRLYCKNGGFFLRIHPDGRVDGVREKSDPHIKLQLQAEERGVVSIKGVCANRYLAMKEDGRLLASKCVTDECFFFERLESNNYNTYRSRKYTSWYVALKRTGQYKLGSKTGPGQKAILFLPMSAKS
The nature of test [17]: JC-1 mitochondrial potential readout, lung cancer cells – cell-based, A549, JC-1 fluorescence, basal, 24 h, 100 nL, profiling panel (AID 1138).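 Further: A549 lung adenocarcinoma cells under basal conditions with no added stimulus; test concentration not given here.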 Conditions: higher = more signal.
The subject of test [18] is Lefty1. Kind of test: Lefty1 protein binding to printed compounds – biochemical, small-molecule microarray, 635/667 nm fluorescence, primary screen (AID 1139). The settings on record: fluorescence 635/667, higher = more signal.
Test [19] relates to wheat germ agglutinin (Triticum aestivum), Alexa647-labelled. Nature of the test: Alexa647-WGA lectin binding to printed small molecules – biochemical, small-molecule microarray, 635/667 nm fluorescence, artefact control for SMM control-protein annotation, profiling panel (AID 1140).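 Further: score merges 667 nm feature emission with signal to noise over triplicate slides.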 Conditions: WGA-A647 binding, 635 nm fluorescence, higher = more signal.
For test [20], the target named is Luciferin 4-monooxygenase (Photinus pyralis) (UniProt P08659). Nature of the test: inhibition of purified Photinus pyralis luciferase – biochemical, luminescence, purified enzyme, 2006 set, primary screen (AID 1141).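 Further: cell-free assay with purified firefly luciferase at 100 ng per well in PBS; test concentration not given here.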 Conditions: purified firefly luciferase, SteadyGlo luminescence, 30 min; higher = more signal, called active from +8 up or from −8 down.
Chain of Luciferin 4-monooxygenase (Photinus pyralis) (P08659 whole entry, looked up): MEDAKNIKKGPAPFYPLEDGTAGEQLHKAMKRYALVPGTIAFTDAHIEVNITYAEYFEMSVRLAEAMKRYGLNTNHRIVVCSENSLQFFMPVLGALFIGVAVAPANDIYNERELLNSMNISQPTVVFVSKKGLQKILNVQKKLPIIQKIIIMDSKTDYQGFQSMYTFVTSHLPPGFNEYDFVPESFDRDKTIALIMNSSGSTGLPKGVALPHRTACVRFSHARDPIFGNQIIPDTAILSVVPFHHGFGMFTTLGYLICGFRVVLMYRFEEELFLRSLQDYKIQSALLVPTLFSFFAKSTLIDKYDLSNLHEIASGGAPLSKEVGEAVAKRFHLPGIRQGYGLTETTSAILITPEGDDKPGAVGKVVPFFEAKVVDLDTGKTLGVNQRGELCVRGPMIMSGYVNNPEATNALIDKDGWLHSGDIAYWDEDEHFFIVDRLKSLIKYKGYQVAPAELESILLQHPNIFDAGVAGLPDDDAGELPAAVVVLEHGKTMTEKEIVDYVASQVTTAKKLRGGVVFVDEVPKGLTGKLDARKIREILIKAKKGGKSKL

Chain of Albumin (Bos taurus) (P02769 whole entry, looked up): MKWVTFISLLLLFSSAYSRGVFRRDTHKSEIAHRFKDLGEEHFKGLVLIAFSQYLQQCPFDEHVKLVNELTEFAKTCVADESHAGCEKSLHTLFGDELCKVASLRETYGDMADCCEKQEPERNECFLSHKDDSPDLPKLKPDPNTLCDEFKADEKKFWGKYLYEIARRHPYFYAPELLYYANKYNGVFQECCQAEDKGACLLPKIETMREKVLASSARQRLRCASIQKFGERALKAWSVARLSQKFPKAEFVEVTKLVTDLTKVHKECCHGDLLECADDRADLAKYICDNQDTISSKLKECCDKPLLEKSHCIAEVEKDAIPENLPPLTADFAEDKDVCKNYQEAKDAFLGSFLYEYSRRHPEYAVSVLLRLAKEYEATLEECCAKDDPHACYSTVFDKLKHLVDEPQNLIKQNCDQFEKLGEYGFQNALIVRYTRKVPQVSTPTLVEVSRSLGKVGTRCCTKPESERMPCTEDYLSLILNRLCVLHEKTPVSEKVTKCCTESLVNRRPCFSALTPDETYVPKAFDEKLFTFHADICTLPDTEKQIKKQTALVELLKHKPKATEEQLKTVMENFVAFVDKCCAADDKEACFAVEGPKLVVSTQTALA

Regarding `CC(C)=CCCC(C)=CCON=C1[C@H]2CCn3c(=O)n(-c4ccccc4)c(=O)n3[C@H]2[C@H](O)[C@@H]2O[C@H]12`, the composite z-score in test [1] is 0.271; in test [3], 0.185; in test [4], -0.14; in test [5], 0.464; in test [6] it was 1.18; in test [7], 0.353. The composite z-score in test [8] is 1.22; in [9], 1.02; in test [10], 0.763; in [11], 0.645; in test [12], 1.14; in test [13], 0.274. The composite z-score in test [14] was 0.712; in test [15] it was 1.19; in [16], 0.765; in [18] it was 0.808; in test [19], 0.505. In addition, the composite Z-score in [2] was 0.0213 (inactive). Besides, the z-score in test [17] was 0.334; in test [20], -0.416 (inactive).

Regarding `COC(=O)C(C(=O)OC)C1CCCC(=O)C1` (stereo not given), the composite z-score in test [1] is -0.0912; in [3], -0.0391; in [4], -0.0694; in test [5], 0.381; in [6] it was 0.214; in test [7], -0.205. Also, the composite z-score in test [8] was -0.0924; in test [9], 0.414; in [10], 0.468; in test [11], 0.252; in test [12] it was 0.433; in test [13], 0.193. For the same compound, the composite z-score in test [14] is 0.372; in [15], 0.326; in test [16], 0.692; in test [18], 0.804; in [19], 0.173. Besides, the composite Z-score in test [2] is 0.499 (inactive). The z-score was -1.13 in test [17] and 0.138 (inactive) in test [20].

Take `CO[C@@H]1[C@H](O)CO[C@H]1C=Cc1ccccc1`: the composite z-score in test [1] is 0.24; in test [3] it was -0.127; in [4], -0.0956; in [5], 0.405; in test [6] it was 0.402; in [7], 0.388. Also, the composite z-score was found to be 0.243 in test [8]; 0.144 in test [9]; 0.17 in test [10]; 0.286 in [11]; 0.219 in test [12]; 0.0086 in [13]. Also, the composite z-score in test [14] is 0.543; in test [15], 0.251; in [16], 0.273; in [18] it was 0.28; in test [19], -0.07. In addition, the composite Z-score in test [2] is -0.173 (inactive). The z-score in test [17] is -0.75; in test [20] it was -0.339 (inactive).

With `CC(C)=CCCC(C)=CCON=C1C[C@@H](O)[C@@H](O)[C@@H]2[C@@H]3C(=O)N(Cc4ccc5c(c4)OCO5)C(=O)[C@@H]3CC[C@H]12`, the composite z-score in test [1] worked out at 0.0686; in [3], 0.0568; in test [4], 0.428; in [5], 0.389; in test [6], 1.17; in test [7], 0.206. For the same compound, the composite z-score in test [8] is 0.945; in [9], 0.957; in test [10] it was -0.0491; in [11], 0.364; in test [12], 0.838; in [13], -0.0613. Further, the composite z-score in test [14] was found to be 0.855; in test [15] it was 0.779; in [16], 0.613; in test [18], 1.04; in test [19] it was 0.793. In test [2], the composite Z-score was -0.16 (inactive). For the same compound, the z-score is -0.564 in [17] and 0.497 (inactive) in test [20].

On to `COc1cccc([C@H]2Oc3ccc(OC)cc3C(=NOCC[C@@H]3C=C[C@H](OC(C)=O)[C@@H](COC(C)=O)O3)[C@@H]2O)c1`, for which the composite z-score was 0.869 in [1]; 0.0293 in test [3]; -0.213 in test [4]; 0.36 in test [5]; 0.788 in test [6]; 0.687 in test [7]. Also, the composite z-score in test [8] is 0.785; in [9], 0.503; in test [10], 0.794; in test [11] it was -0.972; in test [12] it was 0.562; in test [13], 0.292. The composite z-score in test [14] was 0.967; in [15] it was 0.37; in test [16], 0.462; in test [18] it was 0.329; in [19], 0.274. Moreover, the composite Z-score in test [2] was 0.551 (inactive). Besides, the z-score in [17] is -0.806; in test [20], 1.14 (inactive).

Regarding `COCOc1ccc(Br)cc1C(=O)C=Cc1ccc2c(c1)OCO2`, the composite z-score in test [1] is -0.0265; in test [3], -0.132; in [4], -0.169; in test [5], -0.321; in test [6] it was -0.576; in test [7], -0.684. The composite z-score in test [8] is -0.562; in test [9] it was 0.525; in test [10] it was -0.723; in test [11], 0.263; in test [12] it was -0.396; in [13], -0.141. Also, the composite z-score amounted to 0.962 in [14]; 0.516 in [15]; 0.449 in test [16]; 0.471 in test [18]; 0.69 in [19]. Also, the composite Z-score in test [2] was 1.33 (inactive). The z-score was 2.57 in test [17] and -2.08 (inactive) in [20].

Turning to `CCOC(=O)[C@H](CC(C)C)NC(=O)CCC1CC(OC(=O)NCc2ccc3c(c2)OCO3)CC2(CCCC(COC(=O)NCc3ccccc3)O2)O1` (stereo not given in full), the composite z-score in test [1] was 0.646; in test [3], -0.226; in [4], -0.146; in [5], 0.198; in test [6], 1.25; in test [7] it was -0.118. Further, the composite z-score came to 1.19 in test [8]; 0.161 in test [9]; 1.01 in [10]; 0.333 in [11]; 0.946 in test [12]; 0.0786 in [13]. In addition, the composite z-score in test [14] was determined as 0.926; in test [15], 0.659; in test [16], 0.495; in [18], 1.03; in test [19], 0.786. Further, in [2], the composite Z-score is 1.09 (inactive). Moreover, the z-score is -0.0369 in test [17] and 0.976 (inactive) in test [20].

As for `CC(C)[C@@H](OCc1ccccc1)[C@H](C)C=NO[C@H](C)c1cn([C@@H]2COC[C@H]2O)nn1`, the composite z-score in test [1] was 0.378; in test [3] it was 0.307; in test [4], -0.156; in [5], -0.133; in test [6], 0.811; in test [7], 0.388. Also, the composite z-score worked out at 1.3 in [8]; 0.0507 in test [9]; 0.584 in [10]; 0.0202 in test [11]; 0.693 in [12]; 0.279 in test [13]. Moreover, the composite z-score in test [14] is 0.0524; in [15], 0.229; in test [16] it was 0.422; in [18], 0.957; in [19], -0.0886. Also, in test [2], the composite Z-score is -0.0641 (inactive). In addition, the z-score in test [17] is -0.245; in [20] it was 1.06 (inactive).

As to `COc1ccc(COC(=O)NN=C2C[C@@H](O)[C@@H](O)[C@@H]3[C@@H]4C(=O)N(Cc5ccc6c(c5)OCO6)C(=O)[C@@H]4CC[C@H]23)cc1`, the composite z-score in test [1] is 0.252; in test [3], 0.0534; in test [4], -0.0523; in test [5], -0.32; in test [6], 0.352; in test [7] it was -0.257. Besides, the composite z-score in test [8] is -0.319; in [9] it was -0.486; in test [10] it was -1.15; in [11], -0.0397; in test [12], -0.474; in [13] it was -0.126. For the same compound, the composite z-score in test [14] was -0.261; in test [15], -1.12; in [16], -1.21; in test [18], -1.06; in test [19] it was 0.801. The composite Z-score in [2] is 0.0467 (inactive). Further, the z-score in test [17] was 0.419; in [20] it was 0.506 (inactive).

Source of the values: PubChem BioAssay.
